Data as given in PubChem BioAssay (NCI).
Compounds without any hit were thinned out: in the full panel of roughly 79,000, 15% have a hit. Activity calls are given as the source filed them. Rule as the data show it: active = growth inhibition above about 70%; inactive = the rest.

Key:
[1] = NCI Yeast Anticancer Drug Screen. Data for the rad52 strain (AID 147);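 also: 0% = growth of vehicle-treated control cultures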; conditions: S. cerevisiae rad52 mutant growth inhibition, hits give high values
Summary of the method: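 Genetically altered yeast (DNA damage repair defect) treated with compound; inhibition calculated relative to vehicle.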

[2] = NCI Yeast Anticancer Drug Screen. Data for the wt1 strain (AID 149);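 also: 0% = growth of vehicle-treated wt1 cultures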; conditions: S. cerevisiae wt1 strain (SPY 50644) growth inhibition, hits give high values
Summary of the method: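 Using yeast strain wt1, compound-induced growth inhibition was determined against vehicle-treated cultures.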

[3] = NCI Yeast Anticancer Drug Screen. Data for the rad50EPP+ strain (AID 151);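 also: 0% = growth of vehicle-treated control cultures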; conditions: S. cerevisiae rad50 mutant strain, hits give high values
Summary of the method: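 Strain rad50EPP+; compound exposure; % growth inhibition vs vehicle.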

[4] = NCI Yeast Anticancer Drug Screen. Data for the rad50 strain (AID 155);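 also: 0% = growth of vehicle-only cultures of the same strain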; conditions: S. cerevisiae rad50 strain growth inhibition, hits give high values
Summary of the method: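 Relative growth inhibition (compound vs vehicle) was measured in yeast with a defined repair-gene alteration.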

[5] = NCI Yeast Anticancer Drug Screen. Data for the mec2-1 strain (AID 157); conditions: S. cerevisiae mec2-1 strain, hits give high values
Summary of the method: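 Cells of the genetically defined mec2-1 yeast strain are incubated with test compound. Inhibition of growth is calculated against vehicle-treated controls.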

[6] = NCI Yeast Anticancer Drug Screen. Data for the rad14 strain (AID 159);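 also: 0% = growth of vehicle-treated control cultures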; conditions: S. cerevisiae rad14 strain growth inhibition, hits give high values
Summary of the method: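 Screen for anticancer potential: a yeast strain altered in DNA damage repair is grown with compound, and reduced growth is quantified against vehicle controls.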

[7] = NCI Yeast Anticancer Drug Screen. Data for the sgs1 mgt1 strain (AID 161);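 also: 0% = growth of cultures given vehicle only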; conditions: S. cerevisiae sgs1 mgt1 strain, hits give high values
Summary of the method: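 Test agents were incubated with a DNA-repair-mutant yeast strain. Growth was then read and compared against vehicle-treated controls.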

[8] = NCI Yeast Anticancer Drug Screen. Data for the CLN2oe strain (AID 163);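 also: 0% = growth of vehicle-only control cultures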; conditions: S. cerevisiae CLN2oe strain, hits give high values
Summary of the method: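 Strain altered in cell-cycle control, incubated with compound; growth compared to solvent-treated controls.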

[9] = NCI Yeast Anticancer Drug Screen. Data for the cln2 rad14 strain (AID 165);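 also: 0% = growth equal to vehicle treated cultures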; conditions: S. cerevisiae cln2 rad14 strain, hits give high values
Summary of the method: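 The screen exposed genetically defined yeast (cln2 rad14) to test compounds and scored growth inhibition relative to vehicle-treated controls.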

[10] = NCI Yeast Anticancer Drug Screen. Data for the bub3 strain (AID 167); conditions: S. cerevisiae bub3 mutant strain, hits give high values
Summary of the method: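 Screening used yeast with an engineered genetic alteration affecting cell cycle control. Compound-exposed cultures were compared with vehicle cultures, and reduced growth was taken as inhibition.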

[11] = NCI Yeast Anticancer Drug Screen. Data for the wt2 strain (AID 169);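 also: 0% = growth of vehicle-treated yeast cultures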; conditions: S. cerevisiae wt2 strain growth inhibition, hits give high values
Summary of the method: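 Steps: yeast strain treated with compound; growth recorded; inhibition calculated relative to cultures given vehicle alone.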

[12] = NCI Yeast Anticancer Drug Screen. Data for the mlh1 strain (AID 171);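 also: 0% = growth of vehicle-treated control cultures of the same strain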; conditions: S. cerevisiae mlh1 strain growth inhibition, hits give high values
Summary of the method: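 Yeast screen: mutant strain plus compound, growth scored against vehicle control wells.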

[13] = NCI Yeast Anticancer Drug Screen. Data for the sgs1 strain (AID 173);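 also: 0% = growth of vehicle-only control cultures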; conditions: S. cerevisiae sgs1 mutant, hits give high values
Summary of the method: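 Inhibition of yeast growth served as the measure. The mutant strain was treated with each compound, and growth was normalised to cultures receiving vehicle alone.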

[14] = NCI Yeast Anticancer Drug Screen. Data for the mlh1 rad18 strain (AID 175); conditions: S. cerevisiae mlh1 rad18 strain growth inhibition, hits give high values
Summary of the method: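 Compound-treated yeast growth, normalised to vehicle controls. Strain bears defined DNA repair mutations.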

[15] = NCI Yeast Anticancer Drug Screen. Data for the rad18 strain (AID 177); conditions: S. cerevisiae rad18 mutant growth inhibition, hits give high values
Summary of the method: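 Inhibition values reflect reduced yeast growth compared with vehicle-treated controls, using a strain engineered with a DNA damage repair defect.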

[16] = at 5.0 µM (retest, dose inferred, filed as 0.5)
[17] = at 50.0 µM (retest, dose inferred, filed as 5.0)

Measured: growth inhibition

COC(COC(=O)N1CCN(C=O)CC1)C1=C(N2CC2)C(=O)C(C)=C(N2CC2)C1=O (stereo unspecified)
inactive: [1]; at 1.2 µM 4% | [1]; at 3.7 µM 18% | [1]; at 11.0 µM 30% | [1]; at 33.0 µM 66% | [2]; at 1.2 µM 10% | [2]; at 3.7 µM 12% | [2]; at 11.0 µM 22% | [2]; at 33.0 µM 39% | [2]; at 100.0 µM 47% | [3]; at 1.2 µM -44% | [3]; at 3.7 µM -38% | [3]; at 11.0 µM -35% | [3]; at 33.0 µM -8% | [3]; at 100.0 µM -5% | [4]; at 1.2 µM 17% | [4]; at 3.7 µM 35% | [4]; [16] 64% | [4]; at 11.0 µM 43% | [4]; at 33.0 µM 53% | [4]; [17] 22% | [4]; at 50.0 µM 35.3% | [5]; at 1.2 µM -6% | [5]; at 3.7 µM 1% | [5]; [16] 19% | [5]; at 11.0 µM 6% | [5]; at 33.0 µM 36% | [5]; [17] 35% | [5]; at 50.0 µM 32.9% | [5]; at 100.0 µM 67% | [6]; at 1.2 µM 4% | [6]; at 3.7 µM 1% | [6]; at 11.0 µM 6% | [6]; at 33.0 µM 39% | [7]; [16] -8% | [7]; [17] 26% | [7]; at 50.0 µM 40.4% | [8]; at 1.2 µM 12% | [8]; at 3.7 µM 23% | [8]; at 11.0 µM 25% | [8]; at 33.0 µM 29% | [8]; at 100.0 µM 53% | [9]; [16] -11% | [9]; [17] 27% | [9]; at 50.0 µM 34.5% | [10]; at 1.2 µM -18% | [10]; at 3.7 µM -3% | [10]; [16] -2% | [10]; at 11.0 µM -4% | [10]; at 33.0 µM 10% | [10]; [17] 1% | [10]; at 50.0 µM -10.2% | [10]; at 100.0 µM 18% | [11]; at 1.2 µM -27% | [11]; at 3.7 µM -33% | [11]; at 11.0 µM -25% | [11]; at 33.0 µM -17% | [11]; at 100.0 µM -2% | [12]; at 1.2 µM -7% | [12]; at 3.7 µM -32% | [12]; at 11.0 µM -9% | [12]; at 33.0 µM 17% | [12]; at 100.0 µM 38% | [13]; at 1.2 µM 20% | [13]; at 3.7 µM 14% | [13]; at 11.0 µM 24% | [13]; at 33.0 µM 40% | [13]; at 100.0 µM 64% | [14]; [16] 23% | [15]; at 1.2 µM 26% | [15]; at 3.7 µM 59%
active: [1]; at 100.0 µM 79% | [4]; at 100.0 µM 79% | [6]; at 100.0 µM 74% | [14]; [17] 74% | [14]; at 50.0 µM 79.4% | [15]; at 11.0 µM 79% | [15]; at 33.0 µM 89% | [15]; at 100.0 µM 93%

CCNCC(=O)O[C@]1(CC)C(=O)OCc2c1cc1n(c2=O)Cc2cc3ccccc3nc2-1
inactive: [1]; at 1.2 µM 38% | [1]; at 3.7 µM 28% | [1]; at 11.0 µM 20% | [1]; at 33.0 µM 19% | [1]; at 100.0 µM 16% | [2]; at 1.2 µM 19% | [2]; at 3.7 µM 12% | [2]; at 11.0 µM 13% | [2]; at 33.0 µM 2% | [2]; at 100.0 µM 4% | [3]; at 1.2 µM 35% | [3]; at 3.7 µM 25% | [3]; at 11.0 µM 9% | [3]; at 33.0 µM 2% | [3]; at 100.0 µM -11% | [4]; at 1.2 µM 22% | [4]; at 3.7 µM 15% | [4]; at 11.0 µM 17% | [4]; at 33.0 µM 10% | [4]; at 100.0 µM -6% | [5]; at 1.2 µM 35% | [5]; at 3.7 µM 19% | [5]; [16] 4% | [5]; at 11.0 µM 19% | [5]; at 33.0 µM 6% | [5]; at 100.0 µM 6% | [6]; at 1.2 µM 11% | [6]; at 3.7 µM 6% | [6]; at 11.0 µM -1% | [6]; at 33.0 µM 6% | [6]; at 100.0 µM 1% | [7]; [16] 31% | [7]; [17] 60% | [7]; at 50.0 µM 57.5% | [8]; at 1.2 µM 33% | [8]; at 3.7 µM 30% | [8]; at 11.0 µM 32% | [8]; at 33.0 µM 22% | [8]; at 100.0 µM 18% | [9]; [16] 15% | [9]; [17] 31% | [9]; at 50.0 µM 25.6% | [10]; at 1.2 µM 28% | [10]; at 3.7 µM 1% | [10]; [16] 7% | [10]; at 11.0 µM 14% | [10]; at 33.0 µM -2% | [10]; [17] 39% | [10]; at 50.0 µM 40.8% | [10]; at 100.0 µM -6% | [11]; at 1.2 µM -29% | [11]; at 3.7 µM -32% | [11]; at 11.0 µM -19% | [11]; at 33.0 µM 25% | [13]; at 1.2 µM 9% | [13]; at 3.7 µM 15% | [13]; at 11.0 µM 13% | [13]; at 33.0 µM 5% | [13]; at 100.0 µM -21% | [14]; [16] 16% | [14]; [17] 47% | [14]; at 50.0 µM 47.4% | [15]; at 1.2 µM 25% | [15]; at 3.7 µM 27% | [15]; at 11.0 µM 21% | [15]; at 33.0 µM 22% | [15]; at 100.0 µM 13%
active: [4]; [16] 72% | [4]; [17] 90% | [4]; at 50.0 µM 86% | [5]; [17] 73% | [5]; at 50.0 µM 76% | [11]; at 100.0 µM 76%
